From the supplement of paper PMC11732987, “Enantioselective OTUD7B fragment discovery through chemoproteomics screening and high-throughput optimisation” (Communications Chemistry, 2025)
Unmarked numbers belong to inactive results.

What was measured:
Assay in all cases: log2 ratio of Biotin-Ahx-Ub-VS probe labelling (fragment/DMSO); higher = less target engagement (more negative = stronger competition), active = hit call of the paper (q ≤ 0.05, log2 ratio ≤ -1)
Conditions in all cases: compound concentration: 200 uM; treatment time: 3 h
OTUD6B = biological target: T1, OTUD6B (UniProt Q8N6M0)
T1 sequence (whole entry): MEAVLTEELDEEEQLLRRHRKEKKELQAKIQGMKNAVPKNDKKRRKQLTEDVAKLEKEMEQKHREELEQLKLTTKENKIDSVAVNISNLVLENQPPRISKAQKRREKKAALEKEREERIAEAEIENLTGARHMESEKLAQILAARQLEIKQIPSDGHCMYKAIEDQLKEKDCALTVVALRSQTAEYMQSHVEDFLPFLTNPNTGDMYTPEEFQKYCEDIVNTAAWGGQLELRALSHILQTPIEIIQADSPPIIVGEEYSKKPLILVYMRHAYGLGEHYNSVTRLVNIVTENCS
Outline: (§1)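 Fragment (200 µM) or vehicle was incubated for 3 h with triplicate HEK293T lysate samples of 495 µg, which were then treated with Biotin-Ahx-Ub-VS at 0.5 µM final for 1 h. Labelled DUBs were enriched on NeutrAvidin, digested with LysC and trypsin, and analysed by diaPASEF LC-MS/MS. Values are average log2 fragment/vehicle ratios from an unpaired t-test on global-median-normalised Spectronaut label-free quantities, using proteins with ≥2 unique peptides.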

OTUD7B = biological target: T2, OTUD7B (UniProt Q6GQQ9)
T2 sequence (whole entry): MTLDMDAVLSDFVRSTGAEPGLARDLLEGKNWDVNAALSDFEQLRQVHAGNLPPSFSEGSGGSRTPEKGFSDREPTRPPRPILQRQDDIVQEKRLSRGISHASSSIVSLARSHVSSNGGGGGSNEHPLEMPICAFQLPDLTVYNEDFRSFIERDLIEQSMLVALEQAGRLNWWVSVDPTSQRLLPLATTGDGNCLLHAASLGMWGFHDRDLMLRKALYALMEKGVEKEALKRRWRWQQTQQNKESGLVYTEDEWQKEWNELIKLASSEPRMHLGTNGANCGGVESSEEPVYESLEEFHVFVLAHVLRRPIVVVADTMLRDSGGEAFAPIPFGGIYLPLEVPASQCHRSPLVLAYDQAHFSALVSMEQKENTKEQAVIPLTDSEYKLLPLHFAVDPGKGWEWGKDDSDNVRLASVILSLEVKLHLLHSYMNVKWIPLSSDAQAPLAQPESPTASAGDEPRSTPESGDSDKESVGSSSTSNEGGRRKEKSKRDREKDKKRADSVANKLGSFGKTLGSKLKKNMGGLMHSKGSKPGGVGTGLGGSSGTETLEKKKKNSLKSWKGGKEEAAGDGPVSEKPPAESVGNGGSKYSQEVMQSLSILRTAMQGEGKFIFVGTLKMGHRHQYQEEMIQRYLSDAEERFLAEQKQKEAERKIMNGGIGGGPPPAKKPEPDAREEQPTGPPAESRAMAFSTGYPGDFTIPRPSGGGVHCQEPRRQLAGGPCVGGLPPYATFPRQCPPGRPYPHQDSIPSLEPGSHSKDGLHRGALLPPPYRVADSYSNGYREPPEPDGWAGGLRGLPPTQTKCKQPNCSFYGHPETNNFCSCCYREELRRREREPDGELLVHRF
Outline: as §1

PRPF8 = PRPF8 (UniProt Q6P2Q9)
Outline: as §1

PSMD7 = biological target: T3, PSMD7 (UniProt P51665)
T3 sequence (whole entry): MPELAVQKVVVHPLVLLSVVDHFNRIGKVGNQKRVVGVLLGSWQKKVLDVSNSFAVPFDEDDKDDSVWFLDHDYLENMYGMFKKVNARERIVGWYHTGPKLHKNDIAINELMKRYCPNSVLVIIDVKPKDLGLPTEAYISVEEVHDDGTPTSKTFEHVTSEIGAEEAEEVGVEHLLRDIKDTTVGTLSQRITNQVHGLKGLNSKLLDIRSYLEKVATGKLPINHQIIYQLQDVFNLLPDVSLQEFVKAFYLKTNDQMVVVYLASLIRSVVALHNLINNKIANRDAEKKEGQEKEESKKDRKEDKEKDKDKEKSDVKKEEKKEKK
Outline: as §1

UCHL1 = UCHL1 (UniProt P09936)
Outline: as §1

UCHL3 = biological target: T4, UCHL3 (UniProt P15374)
T4 sequence (whole entry): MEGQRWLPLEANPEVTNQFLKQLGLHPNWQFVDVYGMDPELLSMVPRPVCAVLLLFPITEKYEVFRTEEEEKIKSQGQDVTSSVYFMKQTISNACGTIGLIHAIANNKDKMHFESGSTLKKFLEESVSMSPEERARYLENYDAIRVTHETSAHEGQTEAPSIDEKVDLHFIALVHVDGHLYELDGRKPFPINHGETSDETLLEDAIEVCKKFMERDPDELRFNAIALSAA
Outline: as §1

UCHL5 = biological target: T5, UCHL5 (UniProt Q9Y5K5)
T5 sequence (whole entry): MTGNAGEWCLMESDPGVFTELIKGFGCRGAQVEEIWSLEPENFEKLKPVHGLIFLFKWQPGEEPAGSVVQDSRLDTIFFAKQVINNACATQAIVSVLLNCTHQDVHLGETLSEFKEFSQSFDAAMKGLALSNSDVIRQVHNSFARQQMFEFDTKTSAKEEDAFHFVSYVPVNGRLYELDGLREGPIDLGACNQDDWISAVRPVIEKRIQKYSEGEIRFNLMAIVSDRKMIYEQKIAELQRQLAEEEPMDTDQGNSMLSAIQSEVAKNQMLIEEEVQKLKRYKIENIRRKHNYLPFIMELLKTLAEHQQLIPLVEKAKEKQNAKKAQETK
Outline: as §1

USP10 = USP10 (UniProt Q14694)
Outline: as §1

USP15 = biological target: T6, USP15 (UniProt Q9Y4E8)
T6 sequence (whole entry): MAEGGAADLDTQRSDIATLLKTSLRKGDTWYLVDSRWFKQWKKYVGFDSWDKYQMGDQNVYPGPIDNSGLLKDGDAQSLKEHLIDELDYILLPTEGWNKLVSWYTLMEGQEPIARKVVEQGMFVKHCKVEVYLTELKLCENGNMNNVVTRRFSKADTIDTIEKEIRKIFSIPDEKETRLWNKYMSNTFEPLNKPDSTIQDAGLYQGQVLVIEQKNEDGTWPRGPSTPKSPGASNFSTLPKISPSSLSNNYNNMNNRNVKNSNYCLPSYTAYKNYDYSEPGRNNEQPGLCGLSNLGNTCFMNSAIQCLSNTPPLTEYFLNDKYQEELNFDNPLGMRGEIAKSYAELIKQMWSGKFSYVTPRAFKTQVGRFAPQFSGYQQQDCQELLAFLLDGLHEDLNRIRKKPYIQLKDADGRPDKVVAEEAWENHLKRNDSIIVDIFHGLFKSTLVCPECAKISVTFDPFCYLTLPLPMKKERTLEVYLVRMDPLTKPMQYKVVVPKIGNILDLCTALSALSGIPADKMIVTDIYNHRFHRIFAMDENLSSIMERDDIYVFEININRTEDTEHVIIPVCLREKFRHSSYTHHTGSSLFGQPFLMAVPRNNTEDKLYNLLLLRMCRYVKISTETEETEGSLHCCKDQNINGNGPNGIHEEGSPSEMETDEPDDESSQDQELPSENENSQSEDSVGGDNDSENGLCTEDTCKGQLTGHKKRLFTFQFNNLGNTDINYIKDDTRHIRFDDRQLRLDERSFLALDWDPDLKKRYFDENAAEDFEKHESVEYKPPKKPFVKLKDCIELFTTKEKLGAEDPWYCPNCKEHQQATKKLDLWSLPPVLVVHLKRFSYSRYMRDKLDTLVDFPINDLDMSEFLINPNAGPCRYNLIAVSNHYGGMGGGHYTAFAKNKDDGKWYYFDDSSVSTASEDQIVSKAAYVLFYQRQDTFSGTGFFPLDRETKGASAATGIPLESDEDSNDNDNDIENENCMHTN
Outline: as §1

USP16 = USP16 (UniProt Q9Y5T5)
Outline: as §1

Chain of USP10 (Q14694 whole entry): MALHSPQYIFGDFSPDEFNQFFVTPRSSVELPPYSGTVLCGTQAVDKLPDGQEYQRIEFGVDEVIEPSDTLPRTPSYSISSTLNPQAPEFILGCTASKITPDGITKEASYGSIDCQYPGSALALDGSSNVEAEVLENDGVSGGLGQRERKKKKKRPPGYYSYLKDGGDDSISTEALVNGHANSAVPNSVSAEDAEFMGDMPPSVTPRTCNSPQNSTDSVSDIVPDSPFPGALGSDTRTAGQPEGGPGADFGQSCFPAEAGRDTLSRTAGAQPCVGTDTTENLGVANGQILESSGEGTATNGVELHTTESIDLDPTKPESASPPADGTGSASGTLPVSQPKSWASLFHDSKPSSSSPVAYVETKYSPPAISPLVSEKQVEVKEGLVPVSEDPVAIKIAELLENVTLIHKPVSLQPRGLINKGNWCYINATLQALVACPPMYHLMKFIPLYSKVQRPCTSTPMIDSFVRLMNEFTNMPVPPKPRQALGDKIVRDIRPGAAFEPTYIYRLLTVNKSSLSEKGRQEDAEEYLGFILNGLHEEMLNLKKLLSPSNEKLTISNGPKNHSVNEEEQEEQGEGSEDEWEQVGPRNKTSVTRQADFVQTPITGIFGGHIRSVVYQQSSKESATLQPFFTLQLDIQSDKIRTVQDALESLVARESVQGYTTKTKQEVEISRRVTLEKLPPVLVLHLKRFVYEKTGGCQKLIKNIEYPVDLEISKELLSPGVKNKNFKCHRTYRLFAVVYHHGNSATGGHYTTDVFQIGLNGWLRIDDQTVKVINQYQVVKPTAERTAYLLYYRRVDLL
Chain of USP16 (Q9Y5T5 whole entry, looked up): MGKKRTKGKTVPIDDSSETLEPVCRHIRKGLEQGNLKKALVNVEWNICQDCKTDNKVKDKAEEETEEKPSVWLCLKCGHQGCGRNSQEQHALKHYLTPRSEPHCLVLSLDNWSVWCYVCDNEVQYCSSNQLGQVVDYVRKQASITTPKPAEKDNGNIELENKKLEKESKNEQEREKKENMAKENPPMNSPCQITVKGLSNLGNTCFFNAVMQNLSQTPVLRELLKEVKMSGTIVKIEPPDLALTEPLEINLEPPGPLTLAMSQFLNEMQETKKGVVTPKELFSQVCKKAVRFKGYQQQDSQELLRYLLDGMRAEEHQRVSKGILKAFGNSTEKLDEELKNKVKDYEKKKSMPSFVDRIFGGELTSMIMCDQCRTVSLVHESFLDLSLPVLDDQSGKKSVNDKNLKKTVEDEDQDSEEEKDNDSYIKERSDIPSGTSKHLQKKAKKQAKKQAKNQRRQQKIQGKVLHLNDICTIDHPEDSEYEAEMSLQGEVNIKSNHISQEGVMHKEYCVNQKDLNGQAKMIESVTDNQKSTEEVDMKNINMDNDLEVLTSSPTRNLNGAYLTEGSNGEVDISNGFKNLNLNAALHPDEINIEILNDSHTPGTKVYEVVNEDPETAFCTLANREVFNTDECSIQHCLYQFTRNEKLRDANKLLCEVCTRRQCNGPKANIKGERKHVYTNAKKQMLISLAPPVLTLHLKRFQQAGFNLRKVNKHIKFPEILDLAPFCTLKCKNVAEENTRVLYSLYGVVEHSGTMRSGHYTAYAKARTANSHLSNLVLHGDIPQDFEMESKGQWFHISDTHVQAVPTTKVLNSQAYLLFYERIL
Chain of UCHL1 (P09936 whole entry, looked up): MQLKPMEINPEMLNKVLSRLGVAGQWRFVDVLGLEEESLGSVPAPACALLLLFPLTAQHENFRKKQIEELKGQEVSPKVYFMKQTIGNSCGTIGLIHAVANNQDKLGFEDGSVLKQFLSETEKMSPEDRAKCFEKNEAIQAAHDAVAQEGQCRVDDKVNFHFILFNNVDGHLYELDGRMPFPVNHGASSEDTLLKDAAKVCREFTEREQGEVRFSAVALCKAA

Cl.Cn1cnc2cc(CNC(=O)CCl)ccc21
log2 ratio of Biotin-Ahx-Ub-VS probe labelling (OTUD6B): -0.108
log2 ratio of Biotin-Ahx-Ub-VS probe labelling (OTUD7B): -0.399
log2 ratio of Biotin-Ahx-Ub-VS probe labelling (PRPF8): 0.126
log2 ratio of Biotin-Ahx-Ub-VS probe labelling (PSMD7): -0.0706
log2 ratio of Biotin-Ahx-Ub-VS probe labelling (UCHL1): -1.72 (active)
log2 ratio of Biotin-Ahx-Ub-VS probe labelling (UCHL3): 0.249
log2 ratio of Biotin-Ahx-Ub-VS probe labelling (UCHL5): 0.000192
log2 ratio of Biotin-Ahx-Ub-VS probe labelling (USP10): -0.194
log2 ratio of Biotin-Ahx-Ub-VS probe labelling (USP15): -0.333
log2 ratio of Biotin-Ahx-Ub-VS probe labelling (USP16): -0.459
